CYP2C19 act: cytochrome P450 2C19 (human) activation; P33261; recombinant CYP2C19, luciferin-H EGE luminescence; stronger effect = higher value; 0 = fully inhibited enzyme, 1 = untreated enzyme; activation factor at 5 µM; 96,000 tested, under 10 active; AID 1025;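 active means activation factor of at least 2 at 5 µM in the primary screen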;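 further: 0 = wells with 2.5 mM tranylcypromine and 1 = vehicle-only wells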
PTK2B oligo ant: antagonists of human Pyk2 oligomerization. Q14289. Q293 cells, Pyk2 FERM NanoBiT luminescence; stronger effect = lower value. z-score (the deposit names both 25 µM and 10 µM). 99,000 tested, 0.83% active. AID 1347419;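 active means Z-score of -3 or lower, scaled per plate to the spread of control and sample wells; inactive means z-score above -3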;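 further: negative z-score means lost luminescence so less FERM oligomerization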
CYP2C19 inh: inhibitors of human CYP2C19 | P33261 | 96,000 tested, 21% active | CYP2C19 Supersomes, luciferin-H EGE luminescence, 30 min | AID 778 | inhibition, % at 5 µM;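 active means CYP2C19 inhibition above a set limit at 5 µM in the primary screen, cut at about 50% in these data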;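 further: plate controls were negative control wells for no effect and 2.5 mM tranylcypromine positive control for full effect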
CYP2C9 act: activators of human CYP2C9; P11712; recombinant CYP2C9, luciferin-H conversion, luminescence; stronger effect = higher value; factor 1 = untreated enzyme, 0 = blocked; activation factor at 5 µM; 96,000 tested, 1.4% active; AID 1024;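 active means activation factor of 2 or more for CYP2C9 at a 5 µM dose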;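 further: 0 = sulfaphenazole-blocked wells and 1 = vehicle-only wells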
Target sequence (P11712 whole entry, looked up): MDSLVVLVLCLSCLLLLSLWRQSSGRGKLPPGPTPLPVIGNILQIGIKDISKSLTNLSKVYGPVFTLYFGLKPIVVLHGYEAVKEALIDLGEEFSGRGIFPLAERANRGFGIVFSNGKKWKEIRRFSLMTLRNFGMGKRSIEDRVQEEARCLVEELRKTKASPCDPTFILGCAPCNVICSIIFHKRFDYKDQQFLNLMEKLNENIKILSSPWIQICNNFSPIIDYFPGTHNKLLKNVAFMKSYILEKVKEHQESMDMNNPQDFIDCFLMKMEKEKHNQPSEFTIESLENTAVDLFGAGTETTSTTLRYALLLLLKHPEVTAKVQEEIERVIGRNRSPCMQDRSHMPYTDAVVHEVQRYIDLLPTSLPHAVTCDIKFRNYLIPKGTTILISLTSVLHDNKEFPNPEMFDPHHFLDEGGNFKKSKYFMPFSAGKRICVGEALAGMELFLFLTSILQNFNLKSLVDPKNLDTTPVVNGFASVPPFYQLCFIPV
CYP2C9 inh: inhibitors of human CYP2C9; 96,000 tested, 20% active; inhibition, % at 5 µM; CYP2C9 Supersomes, luciferin-H conversion, luminescence; AID 777; P11712;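 active means blocking of liver enzyme CYP2C9 beyond about 50% at 5 µM, limit read from the data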
Active calls of the source: *; . = no result given. Only some compounds are listed: those with a hit (about 28% of all), similar ones and a draw of the others.

SMILES	CYP2C19 act	PTK2B oligo ant	CYP2C19 inh	CYP2C9 act	CYP2C9 inh
CCn1c(COc2ccc(Cl)c(C)c2)nnc1SCC(=O)N1CCCC1	1.1	-0.01	-11.6	1.2	-18.5
CCCNC(=O)c1ccc(-c2nc3ccccc3s2)s1	0.8	-0.54	20.9	1	-3.2
Cc1nnc(SCC(=O)N2CCN(Cc3ccccc3)CC2)s1	0.1	-0.28	89.4*	0.8	19.3
Clc1nc(NCc2cccnc2)nc(N2CCOCC2)n1	.	0.65	.	.	.
O=C1c2ccccc2C(=O)C12Cc1ccccc1N1CCN(c3ccccc3)CC12 (stereo not drawn)	0.4	0.91	55.8*	0.2	76.0*
COc1cccc(NC(=O)Cn2nnc(C(=O)Nc3ccccc3)c2N)c1	1	-0.11	4.9	0.8	21.9
COc1cccc(CNc2cccc3cccnc23)c1O	0.2	-0.53	80.9*	2.2*	-122.8
Clc1ccc(Cl)c(-c2nn3c(COc4ccccc4)nnc3s2)c1	0.7	0.73	28.6	0.5	50.1*
Cc1cc(C)c2c(=O)[nH]c(SCC(=O)c3ccc(C(C)C)cc3)nc2n1	0.9	-0.08	14.9	0.5	50.8*
CCC(CCC(=O)Nc1ccc(S(N)(=O)=O)cc1)C(=O)O (stereo not drawn)	0.9	0.31	5.8	0.9	6.7
O=C(NC(Cc1ccccc1)C(=O)O)c1ccc(S(=O)(=O)N2CCCCC2)cc1 (stereo not drawn)	1	-1.12	4.2	0.2	78.5*
O=C(O)c1nn(-c2ccccc2)c(-c2ccccc2)c1C(=O)c1ccccc1	.	0.6	.	.	.
CCc1nnc(NC(=O)C2Cc3ccccc3CN2S(=O)(=O)c2c(C)c(C)cc(C)c2C)s1 (stereo not drawn)	0.6	-1.88	37.0	0.4	61.4*
COc1ccc(OC)c(CN(CCCN2CCOCC2)C(=O)Nc2ccccc2)c1	.	0.86	.	.	.
Fc1ccc(C(c2nnnn2Cc2cccs2)N2CCN(C3CCCCC3)CC2)cc1 (stereo not drawn)	0.1	-0.75	86.0*	0.9	8.9
CCSCc1nnc(SCC(=O)c2ccc(OC)cc2)n1C	0.1	0.26	89.5*	0.9	13.5
CCOCC(=O)N1CCc2ccccc21	1	0.44	4.5	1.1	-6.5
CCN(CC)CCC(=O)Nc1ccc2c(c1)N(C(=O)CN(CC)CC)c1ccccc1CC2	0.9	-0.37	5.2	0.9	6.6
CCCCCCCCc1nnc(NC(=O)c2ccco2)s1	0.7	0.18	28.3	0.6	43.0
Cc1cc(S(=O)(=O)Nc2cc(C)c(O)c(C)c2)c(C)s1	0	-0.11	100.0*	1	3.9
CN(C(=O)c1ccc(C#N)cc1)c1nnc(-c2ccccn2)s1	.	0.19	.	.	.
CCN(CC)S(=O)(=O)c1cc(C(=O)O)c(Cl)cc1Cl	1	0.11	3.9	0.9	11.6
C=CCn1c(COc2ccc(F)cc2)nnc1SCC(=O)N1CC(=O)Nc2ccccc21	0.5	0.33	47.7	2.1*	-109.8
COc1ccc(-c2noc(CN3CCOCC3)n2)cc1OC	1	1.18	-1.2	1	-4.8
CC(C)N1C2OC(C3OC4C(O3)N(C(C)C)S(=O)(=O)N4C(C)C)OC2N(C(C)C)S1(=O)=O (stereo not drawn)	0.9	-0.06	8.7	0.9	5.1
SMILES	CYP2C19 act	PTK2B oligo ant	CYP2C19 inh	CYP2C9 act	CYP2C9 inh
Oc1ccc(-c2[nH]ncc2-c2cccc3cccnc23)c(O)c1	0.5	-0.66	54.5*	0.5	53.1*
C/C(Cn1nnc([N+](=O)[O-])n1)=N\NC(=O)c1ccc(Cl)c(Cl)c1	0.9	-0.29	13.4	0.9	5.2
COc1cccc(/C=N/Nc2snc(SC)c2C#N)c1	0.7	0.23	29.6	0.3	65.7*
Cc1noc(C)c1COc1ccc(C(=O)NCc2ccccn2)cc1	1.1	0.26	-13.2	1.2	-16.4
Cc1ccc2c(c1)sc1nc(=O)n(-c3cccc(Cl)c3)c(=O)n12	0.7	1.55	25.6	1	4.4
COc1ccc(-n2c(O)c(/C=N/n3cnnc3)c3ccccc3c2=O)cc1	1.1	0.49	-6.8	0.3	74.8*
CCOCCCn1c(=N)c(C(=O)NCc2ccc3c(c2)OCO3)cc2c(=O)n3ccccc3nc21	0.9	.	5.4	0.9	12.7
CCOC(=O)C1=C(C)NC(=O)NC1c1cccnc1 (stereo not drawn)	1	0.15	3.2	1.1	-5.5
CCn1c(COc2ccccc2)nnc1SCC(=O)c1cccc([N+](=O)[O-])c1	0.7	-0.83	30.1	0.8	18.4
CCOc1ccccc1NC(=O)CSc1nnc2c(CC)c(C)nc(N)n12	0.8	0.4	20.2	1.4	-37.4
CC(CCc1ccccc1)NC(=O)C1CCN(S(=O)(=O)N2CCOCC2)CC1 (stereo not drawn)	.	0.21	.	.	.
CCOC(=O)C1=C(C)N=C2SC(C(=O)OC)=CC(=O)N2C1c1ccc(F)cc1 (stereo not drawn)	0.5	-1.19	50.3*	0.8	17.9
CCN1C(=O)/C(=C2/Sc3ccc(OC)cc3N2C)SC1=Nc1cccc(O)c1	0.6	-0.85	36.4	0.4	55.1*

Screening results from PubChem BioAssay.
